Experimental data: publication PMC10726135, “HNF4α isoforms regulate the circadian balance between carbohydrate and lipid metabolism in the liver”
Over roughly 18,000 sequences, “log2 normalized intensity” has its median near 0.36; the highest 2% begin near 7.3. What follows is part of a selection rich in the highest values, with near analogues and random picks from the rest.

What follows are sequences tested against T1, HNF4alpha8 (COS-7 nuclear extract) (Homo sapiens, UniProt P41235-5 1-452) (assay: protein-binding microarray; COS-7 nuclear extract on double-stranded Agilent 4x180k PBM; binding buffer, salt, pH and temperature not given in the material; high values mean tight binding). Details: chain copies: 2; label: 3' end of strand 1 on the slide; dsDNA, one strand shown.
T1 sequence: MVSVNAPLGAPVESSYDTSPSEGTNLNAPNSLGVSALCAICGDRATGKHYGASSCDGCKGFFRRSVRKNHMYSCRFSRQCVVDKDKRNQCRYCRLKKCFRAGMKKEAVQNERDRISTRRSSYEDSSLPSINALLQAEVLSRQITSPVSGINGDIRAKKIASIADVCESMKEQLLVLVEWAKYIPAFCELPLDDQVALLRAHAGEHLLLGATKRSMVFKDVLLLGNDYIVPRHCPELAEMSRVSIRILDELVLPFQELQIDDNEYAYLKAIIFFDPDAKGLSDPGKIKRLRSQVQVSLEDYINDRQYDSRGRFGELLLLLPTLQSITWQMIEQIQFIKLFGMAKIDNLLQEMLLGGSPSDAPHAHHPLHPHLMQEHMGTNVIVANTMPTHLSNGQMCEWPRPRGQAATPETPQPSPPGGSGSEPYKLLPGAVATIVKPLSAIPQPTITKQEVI
Method in brief: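 Binding signal was defined as the normalized, background-corrected gProcessedSignal reported by Agilent software. It came from nuclear extracts of COS-7 cells transiently transfected with a human HNF4α isoform expression vector, applied to a custom Agilent SurePrint G3 4x180k array. That array held ~44,000 test sequences in quadruplicate as double-stranded ~60-nt oligonucleotides, and bound HNF4α was imaged at 2-µm resolution on an Agilent G2565CA scanner.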

Sequence	binding signal
AATGATGATGACTTTTGACCCCAGGGGAAAGCCTAGGGAGATTAGAGTATCGGTCGA	6.38 log2 normalized intensity
ACCCATGTTTGCCCTTGATAAGAGCTGCTCGCCTAGGGAGATTAGAGTATCGGTCGA	0.685 log2 normalized intensity
GCAAGGAATTCAACCCTTGTCACTTTCCCTGCCTAGGGAGATTAGAGTATCGGTCGA	1.82 log2 normalized intensity
TCAGTTTCATTGCACTTTGCCCTCTCTTCAGCCTAGGGAGATTAGAGTATCGGTCGA	7.35 log2 normalized intensity
GCTATCTTATCTTTGACCTTACCAGCCCACGCCTAGGGAGATTAGAGTATCGGTCGA	2.94 log2 normalized intensity
GCCCCTGGCTGGGCCCTGACCTCAAGTGACGCCTAGGGAGATTAGAGTATCGGTCGA	2.6 log2 normalized intensity
TTATATCAGAGGAATGTCTGACCAACCTGTGCCTAGGGAGATTAGAGTATCGGTCGA	0.807 log2 normalized intensity
GGGCAGGGTCAGAACCTGCCCATGACCTTTGCCTAGGGAGATTAGAGTATCGGTCGA	6.45 log2 normalized intensity
CTGCAGTGTGACCTTTGCCTTCTTGACATCGCCTAGGGAGATTAGAGTATCGGTCGA	6.8 log2 normalized intensity
AGGCCCTCGGCATCATGCCCTTTGGCCCCCGCCTAGGGAGATTAGAGTATCGGTCGA	7.71 log2 normalized intensity
GACCATCACCACTTCAAGCTTGGTATGCTTGCCTAGGGAGATTAGAGTATCGGTCGA	-0.696 log2 normalized intensity
AAAGCCACCCCTTTCTCCTCTCTTTCCATAGCCTAGGGAGATTAGAGTATCGGTCGA	0.633 log2 normalized intensity
CTGAATCTCCCAGTGCTTTGATCTTCAACTGCCTAGGGAGATTAGAGTATCGGTCGA	0.419 log2 normalized intensity
AGAGTTAGGGCCTTGCTATGGAGTGGACTTGCCTAGGGAGATTAGAGTATCGGTCGA	3.91 log2 normalized intensity
ATTAGCTTCTGTTCAGGAGTTGTCTGTCCAGCCTAGGGAGATTAGAGTATCGGTCGA	1.39 log2 normalized intensity
GGACTTGATCCAGGGCAAAGGTCATAATTTGCCTAGGGAGATTAGAGTATCGGTCGA	7.95 log2 normalized intensity
TATGTTAATGGCAGAATCAAAGGTCAAAATGCCTAGGGAGATTAGAGTATCGGTCGA	5.17 log2 normalized intensity
TCTTTTCTAAGACATAACACAGGTGACCTTGCCTAGGGAGATTAGAGTATCGGTCGA	4.48 log2 normalized intensity
TTGACCTTCTCTGTTAACCCTTTGCAGCCCGCCTAGGGAGATTAGAGTATCGGTCGA	2.91 log2 normalized intensity
TGTGGGTTCAAATCCATTCAGCAGCGTGTAGCCTAGGGAGATTAGAGTATCGGTCGA	-0.128 log2 normalized intensity
TCAGACAAGTTGCAGGGATGGACTTTAATCGCCTAGGGAGATTAGAGTATCGGTCGA	7.17 log2 normalized intensity
GAGACCCATTTTGGACTTTGACCTCCAAAAGCCTAGGGAGATTAGAGTATCGGTCGA	11.3 log2 normalized intensity
CAATCCCATGACCTTTGTACTAATGATTTGGCCTAGGGAGATTAGAGTATCGGTCGA	6.73 log2 normalized intensity
ATGACCTTTACCCCCATTTGGTAATGGGCCGCCTAGGGAGATTAGAGTATCGGTCGA	5.46 log2 normalized intensity
CATTGATAATTCAGTTTCATTGCACTTTGCGCCTAGGGAGATTAGAGTATCGGTCGA	4.62 log2 normalized intensity
TGTTCTTTACTTCCTTTTGTTCCTGCTCTAGCCTAGGGAGATTAGAGTATCGGTCGA	1.67 log2 normalized intensity
TGGCCAAAGTTCAGTAAATCTTAGAGAACAGCCTAGGGAGATTAGAGTATCGGTCGA	2.27 log2 normalized intensity

Sequence	binding signal
TGATGACTTTTGACCCCAGGGGAAACTCCAGCCTAGGGAGATTAGAGTATCGGTCGA	5.06 log2 normalized intensity
GGTGAAGGGGTCACCTCGCTCCCCTCCTGTGCCTAGGGAGATTAGAGTATCGGTCGA	1.02 log2 normalized intensity
GTAAGCACAAAGTACAGCTTTTTGTTTGTGGCCTAGGGAGATTAGAGTATCGGTCGA	2.02 log2 normalized intensity
TCTTCAAGGAGGTGAACTTTGAGACTATCCGCCTAGGGAGATTAGAGTATCGGTCGA	5.2 log2 normalized intensity
CATATCTGGAATTTCAAAGGGAGCATATGTGCCTAGGGAGATTAGAGTATCGGTCGA	1.31 log2 normalized intensity
GCATGGAATGACTTTGGGGAAATGACCTTTGCCTAGGGAGATTAGAGTATCGGTCGA	7.96 log2 normalized intensity
TTTTGAATGACAGTGTCAGGACCTTGCTCCGCCTAGGGAGATTAGAGTATCGGTCGA	2.73 log2 normalized intensity
TTTCTTAATTGCCCTTTGCCCTTTGCCCAAGCCTAGGGAGATTAGAGTATCGGTCGA	8.84 log2 normalized intensity
ATAGCGCCCACACTGCCCATCCCCACTGAAGCCTAGGGAGATTAGAGTATCGGTCGA	3.12 log2 normalized intensity
CTTCCAAGGCTGCAAGCAAACCTGCCCTTTGCCTAGGGAGATTAGAGTATCGGTCGA	4.57 log2 normalized intensity
GGAATGACCTTTGATATTTGTGCCTAGTGGGCCTAGGGAGATTAGAGTATCGGTCGA	5.39 log2 normalized intensity
TACTGGTTGAATGGACGGACAGGTAACGTAGCCTAGGGAGATTAGAGTATCGGTCGA	0.899 log2 normalized intensity
AGGCCAAACAAAAATATGGACTTTGGAATTGCCTAGGGAGATTAGAGTATCGGTCGA	8.4 log2 normalized intensity
GGTTGTCAGACTGGTGTAGTGGGGAGGGCAGCCTAGGGAGATTAGAGTATCGGTCGA	1.35 log2 normalized intensity
GGAGGTGACCTTTGGTTGTCCTTACTGCTAGCCTAGGGAGATTAGAGTATCGGTCGA	4.22 log2 normalized intensity
TATGAGAGAGAGAGAGAGGTGGGCAAAGGTGCCTAGGGAGATTAGAGTATCGGTCGA	1.33 log2 normalized intensity
GCGGCATTCCTGTCAAAATCTGATCTTTCCGCCTAGGGAGATTAGAGTATCGGTCGA	1.47 log2 normalized intensity
GCTGATGCAGAGGGTGCAAAGTTTTTAAAGGCCTAGGGAGATTAGAGTATCGGTCGA	1.28 log2 normalized intensity
CAGCTTTGAAGTGCTTCCTGTGTATTTCTTGCCTAGGGAGATTAGAGTATCGGTCGA	1.27 log2 normalized intensity
ACCAACCTGTCCAAAGGTCATCTGTCACTCGCCTAGGGAGATTAGAGTATCGGTCGA	6.36 log2 normalized intensity
CCATGCTCTTTGGCCTGGCATTTGAGACTAGCCTAGGGAGATTAGAGTATCGGTCGA	0.329 log2 normalized intensity
CTTTGACCCTGTTTTGTAAACTCCCTTTGAGCCTAGGGAGATTAGAGTATCGGTCGA	2.04 log2 normalized intensity
TCTCGCTGCTTCGGCCTTTGACCTCGTGATGCCTAGGGAGATTAGAGTATCGGTCGA	7.09 log2 normalized intensity
ATCACTGAAGCGACCCCTCGAGGCAACCTTGCCTAGGGAGATTAGAGTATCGGTCGA	1.75 log2 normalized intensity
GGTGTAAGCTCTGGAGTCCAAAGGTCAGCAGCCTAGGGAGATTAGAGTATCGGTCGA	8.69 log2 normalized intensity
AATGCACTGGTGACTTTAAGTTGACTCCAAGCCTAGGGAGATTAGAGTATCGGTCGA	-0.366 log2 normalized intensity
CATCTGGGCAAGGTGTCAACCTTCATTCTCGCCTAGGGAGATTAGAGTATCGGTCGA	0.575 log2 normalized intensity
